Assay outcomes from PubChem BioAssay.
HCV inhibitor – qHTS Assay for Inhibitors of Hepatitis C Virus (HCV); Huh7.5.1 HCVcc-Cre infection, luciferase reporter, 44 h; actives 3.4% (n = 340,000); AID 651820, 2012; Potency, µM (doses to about 41.8 µM), most hits filed as inhibitors
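Reporter virus HCVcc-Cre (~0.5 moi) infects cells exposed to compound; seeding density 1,000 cells/well with 4 h settling beforehand. Luminescence, 15 sec read, taken 44 h post-infection following a 15 min RT substrate incubation.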
RE007 growth inh – qHTS Assay for Inhibitors of the HIV-1 protein Vpr | S. pombe RE007 Vpr strain, BacTiter-Glo ATP luminescence, 24 h | Potency, µM (series often up to 92.2 µM), most hits filed as inhibitors | actives 0.21% (n = 360,000) | AID 651644, 2012; active = well fitted falling curve with a large enough effect; inconclusive = small, poorly fitted or top-dose-only effect; inactive = no such curve, though single readings can be large or run the other way; note: nearly all actives have a fitted effect of over 50% in size
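Fission yeast strain RE007, carrying one chromosomally integrated HIV-1 vpr copy, was seeded at OD 0.01 in PMG+AL medium with 23 nL pinned compound. After 24 h at 30 °C and 99% humidity, viability was read by BacTiter-Glo luminescence.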
Sm TGR inh – qHTS Assay for the Inhibitors of Schistosoma Mansoni Peroxiredoxins. purified TGR, DTNB reduction, TNB absorbance 405 nm. Potency, µM (titrated, usually from 114 µM), usual class: inhibitors. actives 3% (n = 360,000). AID 485364, 2010; note: nearly all actives have a fitted effect of over 60% in size
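First, TGR (20 nM dispensed) and NADPH were mixed with compound. Second, a 15 min room-temperature incubation followed. Third, further NADPH and then DTNB were added to start the reaction. Finally, TNB absorbance was monitored kinetically.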
Lassa entry inh – qHTS for Inhibitors of binding or entry into cells for Lassa Virus | AID 540256, 2011 | actives 1.2% (n = 300,000) | Lassa virus pseudotype entry inhibition, cell reporter | Potency, µM (series often up to 37.9 µM), most hits filed as inhibitors; calls by dose curve; tested in HEK293 cells; note: nearly all actives have a fitted effect of over 50% in size
FMDV antiviral – High Throughput Screening for Foot and Mouth Disease Virus Antivirals | FMDV antiviral cell-based qHTS | Potency, µM (doses to about 57.9 µM), hits mostly inhibitors | actives 1.2% (n = 410,000) | AID 1159524, 2015; calls by dose curve; tested in HEK293T cells; note: read-out not given here; nearly all actives have a fitted effect of over 45% in size
Marburg entry inh – qHTS for inhibitors of binding or entry into cells for Marburg Virus | Potency, µM (doses to about 37.8 µM), actives largely listed as inhibitors | Marburg virus pseudotyped entry inhibition, cell reporter | actives 1.8% (n = 300,000); calls by dose curve; tested in HEK293 cells
A number is an active result; . = inactive; ? = inconclusive; / = not tested or not shown; [ ] = remark or other dose. Only some compounds are listed: those with a hit (about 7.2% of all), similar ones and a draw of the others. Unless noted, calls come from the whole dose curve; as a rule, active = well fitted curve in the direction sought with a large enough effect; inconclusive = small, poorly fitted or top-dose-only effect, or another doubt; inactive = no such curve, though single readings can be large; an effect the other way counts as inactive or inconclusive.

SMILES	HCV inhibitor	RE007 growth inh	Sm TGR inh	Lassa entry inh	FMDV antiviral	Marburg entry inh
O=C(Nc1cccc(Cl)c1)C1CCCN(c2nn3cc(-c4ccc(F)cc4)nc3s2)C1 (centres undefined)	/	/	.	.	.	/
CC(=O)Nc1nc2ccccc2n1CCOc1ccccc1	.	.	.	?	.	?
O=[N+]([O-])c1ccc(N2CCNCC2)cc1N1CCCCC1	10µM	.	.	.	.	?
C/C=C1/C[N@@+]2(C)CC[C@]34C(=C(C=O)[C@H]1C[C@H]32)Nc1ccccc14	/	/	/	/	.	/
c1ccc(-c2ncc3ccccn23)cc1	.	.	40µM	.	.	.
Cc1sc(NC(=O)c2ccco2)c(C(c2cccnc2)N2CCN(c3ccc(F)cc3)CC2)c1C (centres undefined)	11µM	.	22µM	/	?	/
COc1ccc(C2(CNC(C)=O)CCCC2)cc1OC	.	.	.	.	.	.
CC(C)c1ccc(/C=N/NC(=O)c2ccccn2)cc1	.	.	.	?	13µM	5µM
COc1ccc(NC(=O)CN(C)C(=O)c2cccc(S(=O)(=O)N3CCN(C)CC3)c2)cc1	.	.	89.1µM	.	.	.
Cc1c2ccccc2c(C)c2c1ccc1ccccc12	10µM	.	.	/	.	/
C/C=C1/C[N+]2(C)CCC34C(=C(C=O)[C@H]1C[C@@H]32)Nc1ccccc14 (some centres undefined)	.	.[18.4 µM]	28µM	/	.	/
CCN1CCN(S(=O)(=O)c2ccc(Cl)c(C(=O)N(CCc3ccccc3)Cc3ccccc3)c2)CC1	12.6µM	.	/	/	.	/
Cc1cccc(NC(=O)c2c([N+](=O)[O-])c(C(C)(C)C)nn2C)c1	.	.	.	?	.	?
Cn1cnc([N+](=O)[O-])c1Oc1cccc2ccccc12	?	.	25µM	.	28µM	?
CN(Cc1ccc(F)cc1)C(=O)c1cccc(S(=O)(=O)N2CCN(Cc3ccccc3)CC2)c1	?	.	.	?	?	?
COc1ccccc1N1C(=O)CC(Sc2nccc(C)n2)C1=O (centres undefined)	.	.	?	.	.	.
COc1cc(N=c2ssnc2Cl)cc(OC)c1	.	?	79µM	.	40µM	.
C/C(=N\NC(=O)c1ccc(CSc2nc(C)cc(C)n2)cc1)c1ccco1	.	.	45µM	.	.	?
Cc1cc(C)nc(SCC(=O)Nc2ccnc3ccccc23)n1	1.8µM	.	.	?	?	?
Cc1ccc(-c2ccc(CCC(=O)O)n2C(C)C)cc1	.	.	25µM	/	.	.
Cn1c(=O)cc(OCC(=O)N2CCN(c3ccc(F)cc3)CC2)c2ccccc21	/	/	.	.	.	.
CC(=O)OC[C@H]1O[C@H](C/C=N/OCC[C@@H]2C=C[C@H](OC(C)=O)[C@@H](COC(C)=O)O2)C=C[C@@H]1OC(C)=O	/	/	/	/	/	.
CN(Cc1nc2ccccc2c(=O)[nH]1)C(=O)c1cccc(S(=O)(=O)N2CCCCCC2)c1	.	.	.	/	?	/
COc1ccccc1CN(C)C(=O)c1ccccc1SCC(=O)N1CCCC1	.	.	.	/	.	/
COc1cccc(OCCOc2ccc(/C=C3/SC(=S)NC3=O)cc2)c1	.	.	.	/	.	/
SMILES	HCV inhibitor	RE007 growth inh	Sm TGR inh	Lassa entry inh	FMDV antiviral	Marburg entry inh
CCCCCCCOC(=O)C1=C(C)Nc2ncnn2C1c1cccs1 (centres undefined)	?	.	.	13µM	?	?
CC1=NN(c2nc3ccccc3[nH]2)C(=O)C1Cc1ccccc1 (centres undefined)	3.55µM	?	.	?	.	?
O=C(CSc1ccccc1Cl)N1CCC(c2nc3ccccc3s2)CC1	?	.	.	.	35µM	.
CCCCOc1ccc(Cc2c(Cl)nc(SC)nc2N2CCOCC2)cc1	.	/	.	.	?	?
C=CCn1c(Cc2ccccc2)nc2c(cnn2-c2ccccc2)c1=O	?	.	.	?	28.2µM	?
Cc1ccnc(NC(=O)c2cccc(S(=O)(=O)N3CCOCC3)c2)c1	.	.	.	.	.	.
C=CCOc1ccc([C@H]2/C(=C(/O)c3ccc(F)cc3)C(=O)C(=O)N2CCCN(C)C)cc1	/	/	/	/	/	.
Cc1ccc(-c2nc(N/N=C/c3ccncc3)c3ccccc3n2)cc1	.	?	.	?	1µM	2.9µM
COc1ccc(N2CC(NC(=O)/C=C\c3ccccc3)CC2=O)cc1OC (centres undefined)	/	/	.	.	.	/
COc1cc2ccccc2cc1C(=O)N1CCN(c2nc3c(F)cc(F)cc3s2)CC1	/	/	.	.	?	/
COc1ccc(Cl)cc1NC(=O)c1cnc2sc(N3CCOCC3)nn2c1=O	/	/	.	.	.	/
Cc1ccc2c(CNC3CCC(C)CC3)c(C(=O)O)n(Cc3cccc(F)c3)c2c1 (centres undefined)	/	/	.	.	.	/
COC(=O)CNC(c1ccccc1)c1cc(Br)ccc1NC(=O)CCN1CCOCC1 (centres undefined)	.	.	8.91µM	/	.	.
COc1ccccc1OCCCCNC(C)(C)C	.	.	.	.	/	.
Cc1cc(-c2ccccc2)n2ncc(-c3ccccc3)c2n1	?	.	.	?	.	3.66µM
CC(C)c1ccc(NC(=O)CSC2=Nc3ccccc3C3=NC(CC(=O)NCc4cccs4)C(=O)N23)cc1 (centres undefined)	/	/	.	.	.	/
Nc1ccc(C(=O)N2CCCC2)cc1	.	.	.	.	.	.
CCc1nnc(NC(=O)CSc2nnc(-c3ccco3)n2C)s1	.	.	.	.	.	.
CCOC(=O)C1=NOC2(C1)C(=O)Nc1c(Cl)cccc12 (centres undefined)	/	.	/	/	.	/
CCOc1ccc(CCNC(=O)C(CC)n2nc(C)c3c(C)n(-c4ccccc4)nc3c2=O)cc1 (centres undefined)	/	/	.	.	.	/
CS/C(=N\S(=O)(=O)c1ccc(Cl)cc1)c1ccccc1	.	.	.	.	.	.
Cc1nn(-c2cc(N3CCCCCC3)ccc2[N+](=O)[O-])c(=O)c2ccccc12	13µM	.	.	?	.	.
O=S(=O)(/N=C(\Sc1ccc(Cl)cc1)c1ccccc1)c1ccccc1	.	.	25µM	.	?	.
COc1cc(/C=N/NS(=O)(=O)c2ccc(C)cc2)ccc1OCc1cccc(C(=O)O)c1	.	.	/	?	?	?
CCCc1cc(C(=O)Nc2ccccc2C(=O)OC)no1	10µM	.	.	/	.	/
CCOc1ccc(NC(=S)NCc2ccc3[nH]c(C)cc3c2)cc1	11µM	.	.	2.9µM	.	.
COc1cccc(C(=O)NCc2ccc3[nH]c(C)cc3c2)c1	.	.	40µM	/	.	/
CC(/C=N/NC(=O)c1ccccc1F)c1ccccc1 (centres undefined)	.	.	.	/	.	/
CC(C)NC(=O)c1ccccc1NC(=O)/C=C/c1ccc([N+](=O)[O-])cc1	11µM	.	.	.	.	.
